# Pf growth 48h = Primary qHTS for delayed death inhibitors of the malarial parasite plastid, 48 hour incubation; P. falciparum luciferase growth in erythrocytes, 48 h; Potency, µM (top dose mostly 28.7 µM), actives largely listed as inhibitors; hit rate 5.9% among 310,000
#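 Growth was read as firefly luciferase luminescence after a 48 h, 37 C, 5% CO2 exposure of compounds to reporter-bearing P. falciparum cultures (0.1% parasitemia, 2% hematocrit final) in Albumax-supplemented RPMI 1640.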
# HCV inhibitor = qHTS Assay for Inhibitors of Hepatitis C Virus (HCV). hit rate 3.4% among 340,000. Potency, µM (doses to about 41.8 µM), hits mostly inhibitors. Huh7.5.1 HCVcc-Cre infection, luciferase reporter, 44 h
#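 Whole-lifecycle infectious HCVcc-Cre system; cells 1,000/well, compound then virus (~0.5 moi) added 4 h after plating, 44 h culture. Luciferase read 15 sec following 15 min substrate incubation, room temp.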
# Pf growth 96h = Primary qHTS for delayed death inhibitors of the malarial parasite plastid, 96 hour incubation | P. falciparum luciferase reporter growth, 96 h | Potency, µM (titrated, usually from 28.7 µM), hits mostly inhibitors | hit rate 6.9% among 320,000 | AID 504834, 2011
#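 Cell-based qHTS: luciferase-tagged P. falciparum in erythrocytes (2% hematocrit, 0.05% parasitemia final) incubated with compounds for 96 hours, 37 C, 5% CO2; luciferase detection reagent then added and luminescence measured.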
# AMA1 RON2 block = qHTS for Inhibitors of AMA1-RON; Towards Development of Antimalarial Drug Lead: Primary Screen; AlphaScreen AMA1-biotinylated RON2 peptide binding; Potency, µM (series often up to 58.2 µM), most hits filed as inhibitors; hit rate 0.2% among 360,000; AID 720542, 2013; further: nearly all actives have a fitted effect of over 45% in size
#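 AMA1 (3D7) with his tag at 25 nM final met compounds first, then biotinylated RON2 peptide at 25 nM; detection used donor plus acceptor beads, 10 µg/mL apiece, read by AlphaScreen after 30 min at room temperature.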
# Numbers stand for hits; – = inactive; ? = inconclusive; · = not tested or not shown; [ ] = another dose, or the depositor's remark. An excerpt weighted towards active compounds, which were near 11% of everything screened. The call rests on the fitted dose curve; in most records, active means well fitted curve in the direction sought with a large enough effect; inconclusive means small, poorly fitted or top-dose-only effect, or another doubt; inactive means no such curve, though single readings can be large; an effect the other way counts as inactive or inconclusive.
SMILES,Pf growth 48h,HCV inhibitor,Pf growth 96h,AMA1 RON2 block
CCN1CCN(c2c(/C=C3\SC(=S)N(Cc4ccco4)C3=O)c(C)c(C#N)c(=O)n2C)CC1,2.3µM,2.2µM,?,–
O=C(Cc1ccccc1)Nc1ccc(NC(=O)c2ccco2)cc1Cl,–,–,9.28µM,–
CCOC(=O)C1(Cc2cccc(F)c2)CCN(C(=O)c2cscn2)CC1,–,–,?,–
O=C(C1CCN(Cc2cn[nH]c2-c2ccc(F)cc2F)CC1)N1CCOCC1,–,–,–,–
OC(COc1ccc(C2C=CCC2)cc1)CN1CCCCC1 (stereo not given),?,?,–,–
COc1cc(CN2CCN(c3cc(C)ccc3C)CC2)ccc1O,10.4µM,?,·,–
Cc1cccc(N2CSC3=C(C#N)C(c4ccc(C)o4)CC(=O)N3C2)c1 (stereo not given),–,·,10µM,·
Cc1cc(N2CCOCC2)n2nc(C)c(-c3ccccc3Cl)c2n1,?,?,5.2µM,–
CC1CC(=O)N(CC(=O)NC2CCCCC2)c2ccccc2S1 (stereo not given),–,–,?,–
COc1ccccc1/C=C1/C(=N/O)C2CCN1CC2,12µM,–,–,–
NC(=O)C1CCN(c2cc(Cl)nc(N)n2)CC1,–,–,–,–
CNc1cc(C(F)(F)F)nc(-c2ccccn2)n1,?,–,?,–
O=C(NC(=S)NCc1ccccc1)c1ccccc1,–,–,–,–
O=C(CSc1nc2ccccc2n1CC(=O)N1CCCC1)N1CCN(C(=O)c2ccco2)CC1,–,–,6.6µM,–
O=C(NC(=O)c1c(F)cccc1F)O/N=C1\CCCc2occc21,2.3µM,–,–,–
CSc1sc(C(=O)OC(C)C)c2c1C(=O)CC(C)(C)C2,7.4µM,–,?,–
CN(CC(=O)Nc1ncn[nH]1)S(=O)(=O)c1cc(Cl)ccc1Cl,10.4µM,–,–,–
[Cl-].[Cl-].[Hg+2],2.1µM,·,2.4µM,·
CC1CN(S(=O)(=O)c2cccc(C(=O)N(Cc3nnc(-c4ccccc4Cl)o3)C3CC3)c2)CC(C)O1 (stereo not given),?,?,12µM,–
COc1ccc(/C=C(\C#N)C(=O)OCC(=O)NC2CC2)cc1,?,–,–,–
CCC(C)(C)C1CCc2nc3ccccc3c(C(=O)OC(C)C(=O)Nc3c(C)n(C)n(-c4ccccc4)c3=O)c2C1 (stereo not given),?,?,10µM,–
O=C(c1ccccc1)N1CCC(c2nc(-c3ccc(S(=O)(=O)N4CCOCC4)cc3)no2)CC1,?,–,?,–
CCCN1CCC(NC(=S)Nc2ccc([N+](=O)[O-])cc2)CC1,3.7µM,?,?,–
O=C1NC2(CCCC2)C(=O)N1CC(=O)N(Cc1ccccc1)c1ccccc1,?,–,–,–
Cc1ccc(NC(=O)C2(N(C(=O)Cn3nnnc3N)c3ccc(C)cc3)CCCCC2)cc1,–,–,13µM,–
SMILES,Pf growth 48h,HCV inhibitor,Pf growth 96h,AMA1 RON2 block
O=C(c1cc(-c2ccco2)nc2ccccc12)N1CCN(c2ccc(F)cc2)CC1,?,?,13.1µM,?
CCC(=O)Nc1c(-c2ccc(C)cc2)nc2ccc(C)cn12,?,–,11.7µM,–
O=C(c1ccc(S(=O)(=O)N2CCCCCC2)cc1)N1CCN(Cc2ccccc2)CC1,?,?,?,–
COc1cc2c(cc1OC)C1O[C@](c3ccsc3)(C2)Oc2c1c(=O)oc1ccc(F)cc21,1.51µM,·,?,·
CCCCOc1cccc(C(=O)Nc2ccc(NC(=O)c3cccs3)cc2)c1,–,?,4.7µM,–
S=c1[nH]c(-c2ccccc2)cn1/N=C/c1cccs1,?,–,11.7µM,–
CCSc1nc2ccccc2n1CC(=O)N1CCCCC1,–,–,–,–
CC(C)c1ccc(NC(=O)N2CCc3ccccc3C2)cc1,–,–,–,–
Nc1c(C(=O)Nc2ccccc2)sc2nc(-c3ccco3)ccc12,–,11.2µM,–,–
N#CC1(c2ccccc2)CCN(C2CC(=O)N(c3cccc(F)c3)C2=O)CC1 (stereo not given),–,–,8.3µM,–
CCC(C)Sc1ccc(-c2nc3ccc(C)cn3c2NC2CCCCC2)cc1 (stereo not given),11.7µM,–,?,–
COc1cc(OC)cc(C(=O)N[C@H](C(=O)Nc2cc(F)ccc2C)C(C)C)c1,?,–,–,–
Cc1c(NC(=S)N2CCN(c3ccc(F)cc3)CC2)c(=O)n(-c2ccccc2)n1C,–,–,?,–
CC(O)(c1cccc(F)c1)c1nc(-c2ccoc2)cs1 (stereo not given),·,·,·,–
C/C=C(/C)C(=O)O[C@@H]1[C@H](OC(C)=O)c2c(ccc3ccc(=O)oc23)OC1(C)C,?,–[8.37 µM],?,–
Cc1ccccc1,–,·,?,·
Cc1cc(=O)n2nc(N3CCCC(C(=O)NCCCN4C(C)CCCC4C)C3)sc2n1 (stereo not given),·,·,·,–
CCS(=O)(=O)N1CCC(C(=O)Oc2ccccc2OC)CC1,–,–,13.1µM,–
O=C(CCl)N1c2ccccc2Sc2ccc3ccccc3c21,·,·,·,–
CCCC(=O)Nc1ccc(Cl)c(NC(=S)NC(=O)c2ccco2)c1,–,?,–,–
O=C(COC(=O)[C@@H]1CCCN1C(=O)c1cccs1)Nc1cccc(Cl)c1,·,–,·,–
CC(=O)c1c(C)[nH]c(C(=O)OCC(=O)Nc2cccc(S(=O)(=O)N3CCCC3)c2)c1C,5.9µM,?,0.83µM,–
FC(F)(F)COc1nc(N2CCOCC2)nc(N(c2ccccc2)c2ccccc2)n1,3.3µM,?,–,–
CC(=O)Nc1ccc(Nc2nc(-c3sc(NC(C)=O)nc3C)cs2)cc1,?,11µM,?,–
COc1ccc(S(=O)(=O)NCc2ccc(C(=O)N3CCN(Cc4ccccc4)CC3)cc2)cc1,–,32µM,–,–
CCCNC(=O)C(Cc1ccc(OC)cc1)NC(=O)c1ccc(C#N)cc1 (stereo not given),–,3.16µM,?,–
COc1ccc(OC2CCN(S(=O)(=O)c3ccc(C(C)=O)cc3)CC2)cc1,?,13µM,–,–
COC(=O)COn1c(-n2nc(C)cc2C)nc2ccccc2c1=O,9.3µM,–,·,–
CN(c1ccccc1)S(=O)(=O)c1ccc(C(=O)NCC(c2ccco2)N2CCCCC2)cc1 (stereo not given),?,?,7.38µM,–

# High-throughput results from PubChem.
